Giardia killer – Giardia lamblia killing; Giardia lamblia trophozoite viability; activity change, % at 7.66 µM, hits read low; hit rate 0.15% among 340,000; AID 540267; in the data active = activity change below about -80%; inconclusive = between about -30% and that limit;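 note: parasites exposed to compound for two days anaerobically before the ATP read; % is set by controls: 0 for no effect and ±100 for the full control effect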
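Giardia trophozoites, 100 cells per well, were exposed to compounds for 48 hrs at 37 deg C under anaerobic conditions; viability was then read as ATP content by bioluminescence after 15-30 min at room temperature.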
KB-V1 MDR tox – kills drug-selected multidrug resistant KB-V1 cells. KB-V1 MDR cells viability, CellTiter-Glo, 72 h. Potency, µM (top dose mostly 46.1 µM), usual class: cytotoxic. hit rate 3.4% among 400,000. AID 1347076; note: potency is the fitted concentration of half-maximal effect; % is set by controls: 0 for no effect and ±100 for the full control effect; nearly all actives have a fitted effect of over 60% in size
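Compound-treated KB-V1 multidrug-resistant cells, 72 h, 37 degrees C; viability by CellTiter-Glo. Fitted qHTS curves give the values.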
S-ASM inh – human S-ASM enzyme inhibition. hit rate 0.006% among 340,000. P17405. AID 504937. placental ASM, HMU-PC fluorogenic substrate, 60 min. Potency, µM (top dose mostly 57.5 µM), without a hit: top-dose activity change, negative = inhibition, hits mostly inhibitors; note: potency is the fitted concentration of half-maximal effect
Target sequence (P17405 47-631 limits assumed): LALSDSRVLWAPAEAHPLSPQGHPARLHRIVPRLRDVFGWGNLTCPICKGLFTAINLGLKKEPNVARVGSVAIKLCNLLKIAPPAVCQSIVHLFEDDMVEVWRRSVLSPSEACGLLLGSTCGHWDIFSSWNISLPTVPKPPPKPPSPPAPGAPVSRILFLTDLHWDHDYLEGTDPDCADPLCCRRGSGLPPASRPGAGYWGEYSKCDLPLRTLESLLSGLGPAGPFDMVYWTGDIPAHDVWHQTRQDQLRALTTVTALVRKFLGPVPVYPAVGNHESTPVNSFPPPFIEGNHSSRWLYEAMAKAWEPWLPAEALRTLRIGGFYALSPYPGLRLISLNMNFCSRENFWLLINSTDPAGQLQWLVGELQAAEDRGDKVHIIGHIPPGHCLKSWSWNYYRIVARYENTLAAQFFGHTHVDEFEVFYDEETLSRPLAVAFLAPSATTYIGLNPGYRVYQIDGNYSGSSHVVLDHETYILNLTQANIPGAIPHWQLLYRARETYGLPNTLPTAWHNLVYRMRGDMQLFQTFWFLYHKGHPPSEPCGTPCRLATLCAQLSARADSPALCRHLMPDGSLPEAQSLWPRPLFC
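Fluorescence read-out (Ex 386 nm, Em 447 nm) after stopping the reaction at pH 10. Enzyme: ASM from human placenta; substrate HMU-PC0, 9 uM final; 60 min, 37 °C. Compound preincubation 10 min, ambient temperature.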
KB-3-1 tox – kills parental KB-3-1 adenocarcinoma cells | KB-3-1 viability, CellTiter-Glo ATP luminescence, 72 h | Potency, µM (titrated, usually from 46.1 µM), most hits filed as cytotoxic | hit rate 1.4% among 400,000; note: potency is the fitted concentration of half-maximal effect; % is set by controls: 0 for no effect and ±100 for the full control effect; nearly all actives have a fitted effect of over 60% in size
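Cytotoxicity in the drug-sensitive parental line KB-3-1 was scored as loss of CellTiter-Glo luminescence following 72 h incubation with compound. Values come from curve fitting of normalized concentration-response data.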
MCF10A rerep – induces DNA re-replication in MCF 10a normal breast cells; MCF 10A DNA re-replication, Hoechst nuclear intensity, 48 h; Potency, µM (top dose mostly 46.1 µM), for inactives: top-dose activity, positive = re-replication, most hits filed as activators; hit rate 2.9% among 350,000; note: potency is the fitted concentration of half-maximal effect; % of control where 0% means no effect; nearly all actives have a fitted effect of over 50% in size
SW480 rereplic – induces DNA re-replication in SW480 colon adenocarcinoma cells; Potency, µM (series often up to 46.1 µM), without a hit: at the highest dose re-replication activation, most hits filed as activators; hit rate 1.8% among 340,000; SW480 DNA re-replication, Hoechst DNA content imaging, 48 h; note: potency is the fitted concentration of half-maximal effect; % of control where 0% means no effect; nearly all actives have a fitted effect of over 55% in size
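250 cells/well; 23 nL cpd via pin tool; 48 hr, 37 C, 5% CO2; Hoechst 40 min; imager read of total nuclear intensity, ex 405/em 500-530 nm.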
Numbers without * were called inactive; ! = not confirmed by another sample. The list is not random: actives were taken first. Their share in the collection is about 6.9%. Unless noted, calls come from the whole dose curve; as a rule, active = well fitted curve in the direction sought with a large enough effect; inconclusive = small, poorly fitted or top-dose-only effect, or another doubt; inactive = no such curve, though single readings can be large; an effect the other way counts as inactive or inconclusive.

For CN(Cc1nc2ccccc2c(=O)[nH]1)C(=O)c1cccc(S(=O)(=O)N2CCc3ccccc32)c1 the results were Giardia killer 10.0, KB-V1 MDR tox 16.4µM*, S-ASM inh -2.0%, KB-3-1 tox inactive, MCF10A rerep inconclusive and SW480 rereplic 2.8%.
`O=C1NC(=O)C(c2cn(-c3ccccc3)nc2-c2ccc(F)cc2)N1` (configuration not stated) gave Giardia killer -3.9, KB-V1 MDR tox inactive, S-ASM inh -4.5%, KB-3-1 tox inactive, MCF10A rerep 18.4µM* and SW480 rereplic inconclusive.
`COc1ccc(Cn2c(CCC(=O)Nc3cccc(OC)c3)nc3cccnc32)cc1` gave KB-V1 MDR tox inactive and KB-3-1 tox inactive.
COc1ccc(-c2cnnn2-c2ccc([N+](=O)[O-])cc2)cc1 was read as Giardia killer 8.6, KB-V1 MDR tox inactive, S-ASM inh 2.7%, KB-3-1 tox inactive, MCF10A rerep 0.0% and SW480 rereplic -3.5%.
For Fc1cccc(-c2cc3nc4c(c(N5CCOCC5)n3n2)CCCC4)c1 the results were Giardia killer -1.9, KB-V1 MDR tox 25.9µM*, S-ASM inh -2.4%, KB-3-1 tox inactive, MCF10A rerep -2.7% and SW480 rereplic -2.1%.
Screening CCOC(=O)c1ccccc1NC(=O)C1CC(=O)N(C(C)(C)C)C1 (configuration not stated) returned Giardia killer 5.0, KB-V1 MDR tox inactive, S-ASM inh -1.7%, KB-3-1 tox inactive, MCF10A rerep 1.03µM* and SW480 rereplic -34.9%.
Cc1ccc(C(C)C)c(OCC(=O)Nc2sc3c(c2C#N)CC(C)(C)NC3(C)C)c1 was read as Giardia killer 13.1, KB-V1 MDR tox inactive, S-ASM inh inconclusive, KB-3-1 tox inactive, MCF10A rerep inconclusive and SW480 rereplic inconclusive.
`COc1ccc2oc(C)c(C(=O)c3ccc([N+](=O)[O-])cc3)c2c1` gave Giardia killer -1.6, KB-V1 MDR tox 14.6µM*, S-ASM inh -7.7%, KB-3-1 tox inconclusive, MCF10A rerep inconclusive and SW480 rereplic -20.1%.
For CCC(CC)CN1CCC(CN2CCNC(=O)C2=O)CC1 the results were Giardia killer 57.3, KB-V1 MDR tox inactive, S-ASM inh -0.2%, KB-3-1 tox inactive, MCF10A rerep 2.06µM* and SW480 rereplic -1.3%.
`Cc1cc(NC(=O)c2ccccc2F)n(-c2nc3ccccc3[nH]2)n1` gave Giardia killer 2.0, KB-V1 MDR tox 14.6µM*, S-ASM inh -10.8%, KB-3-1 tox inconclusive, MCF10A rerep inconclusive and SW480 rereplic 5.3%.
For OC(c1ccccc1)(c1nc(-c2cc3ccccc3o2)cs1)C(F)(F)F (configuration not stated) the results were KB-V1 MDR tox inconclusive and KB-3-1 tox 23.1µM*.
COc1ccc(CCN2C(=O)c3cccc4c(C(=O)N5CCCCC5)ccc(c34)C2=O)cc1OC was read as Giardia killer 11.5, KB-V1 MDR tox 2.91µM*, S-ASM inh -3.9%, KB-3-1 tox inactive, MCF10A rerep inconclusive and SW480 rereplic -1.5%.
CN1CCC(N(C)C(=O)c2ccccc2Nc2ccc(SC(F)F)cc2)CC1 was read as Giardia killer 14.5, KB-V1 MDR tox inactive, S-ASM inh 5.9%, KB-3-1 tox inactive, MCF10A rerep 8.2µM* and SW480 rereplic -4.5%.
Screening N#Cc1cccc2c1-c1ccccc1/C2=N/NC(N)=S returned Giardia killer 3.8, KB-V1 MDR tox inconclusive, S-ASM inh -6.3%, KB-3-1 tox inconclusive, MCF10A rerep inconclusive and SW480 rereplic 24.2%.
COc1ccccc1-c1noc2c1C(=O)N(Cc1cn(C3CCCC3)nn1)CC2 was read as KB-V1 MDR tox inactive and KB-3-1 tox inactive.
Cc1cc(N(C)C)c(C)cc1/C=C/c1ccnc2ccccc12 was read as KB-V1 MDR tox 6.51µM* and KB-3-1 tox 2.91µM*.

Screening data: PubChem BioAssay, National Center for Advancing Translational Sciences (NCATS)
